Screening results as filed in PubChem BioAssay.
TDP43 rescue: inhibitors of TDP-43 toxicity in yeast; TDP-43 expressing yeast growth rescue, BacTiter-Glo, 24 h; Potency, µM (titrated, usually from 46.1 µM), for inactives: at the top dose growth rescue (activation), usual class: activators; 1.8% of 410,000 active; AID 652104; note: % of control where 0% means no effect; nearly all actives have a fitted effect of over 50% in size
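In this qHTS, compounds that restore growth of yeast expressing TDP-43 appear as activators. Cells (OD600=0.02, galactose medium, raffinose-pregrown) are incubated with compound 24 hr at 30 deg C and growth is quantified by BacTiter-Glo.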
Abeta rescue: A-beta toxicity reversal in yeast; yeast expressing A-beta42, growth rescue, OD600, 48 h; response scale: 0% DMSO, 100% iron-clioquinol control; Potency, µM (titrated, usually from 46.1 µM), most hits filed as activators; 0.063% of 410,000 active; note: nearly all actives have a fitted effect of over 55% in size
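Yeast A-beta toxicity model in growth medium with pinned compounds, 48 h at 30 C; growth read as absorbance at 600 nm. Normalized to FeCl3/clioquinol equimolar mix (positive) and DMSO (negative).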
aSyn yeast inh: rescues yeast growth from alpha-synuclein toxicity; Yeast expressing alpha-synuclein, growth rescue, BacTiter-Glo, 24 h; Potency, µM (doses to about 46.1 µM), for the others: at the highest dose growth rescue (activation), hits mostly activators; 0.14% of 370,000 active; AID 652106; note: % of control where 0% means no effect; nearly all actives have a fitted effect of over 65% in size
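Rescue of yeast growth: cells expressing toxic alpha-synuclein, induced in galactose at OD600 0.02, incubated with compound 24 h at 30 C. ATP luminescence quantified growth; inhibitors of toxicity appear as activators.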
FUS yeast rescue: suppressors of FUS proteinopathy in yeast. S. cerevisiae FUS-expressing, growth rescue, OD600, 24 h. Potency, µM (highest dose often 76.6 µM), most hits filed as activators. 0.24% of 390,000 active. AID 1347120;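 note: plate controls were DMSO vehicle for no effect and reference control for full effect; nearly all actives have a fitted effect of over 55% in size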
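Yeast FUS proteinopathy model; galactose-induced FUS (2%), starting OD 0.005. Cpds in dilution series, 24hr, 30C, 99% humidity. Abs 600 nm growth. Pos ctrl CP55940 (top 92uM final); neg ctrl DMSO.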
Mito fusion yeast: inhibitors of mitochondrial division or activators of mitochondrial fusion | S. cerevisiae fusion-defective mutant growth rescue, CellTiterGlo 48 h | Potency, µM (top dose mostly 46.1 µM), for inactives: at the top dose growth rescue (activation), usual class: activators | 0.23% of 320,000 active | AID 485298; note: % of control where 0% means no effect; nearly all actives have a fitted effect of over 45% in size
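Yeast fusion mutant, YPEG (non-fermentable carbon), compound, 48 h at 37C non-permissive; CellTiterGlo added, 10 min RT, luminescence read. Rescued growth = division inhibition.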
Active calls of the source: *; i = inactive; ? = inconclusive; / = no result shown; ! = repeats disagree; [ ] = dose if it differs, or a comment. Hits are enriched below; roughly 2.2% of the tested compounds scored in any of these assays. Calls come from the whole dose curve; as a rule, active = well fitted curve in the direction sought with a large enough effect; inconclusive = small, poorly fitted or top-dose-only effect, or another doubt; inactive = no such curve, though single readings can be large; an effect the other way counts as inactive or inconclusive. Potency is the fitted concentration of half-maximal effect.

SMILES	TDP43 rescue	Abeta rescue	aSyn yeast inh	FUS yeast rescue	Mito fusion yeast
COc1ccc(NC(=O)COC(=O)CCCN2C(=O)c3ccccc3C2=O)cc1Cl	35µM*	i	18%	/	-9%
CCC(C(=O)Nc1cc(OC)cc(OC)c1)n1nc(-c2ccc(C)c(C)c2)ccc1=O (stereo not drawn)	28µM*	?	/	?	/
S=C(Nc1ccccc1)N1CCOCC1	-14%	i	0%	i	4%
COc1ccc(N2CCN(C(=O)Cn3ncc4c3-c3cc(C)ccc3OC4)CC2)cc1	6%	i	/	i	/
CCc1cc2c(cc3c(=O)n(CC(=O)N4CCC(C)CC4)nc(CC)n32)s1	-6%	i	/	i	/
O=C(CSc1nnc(-c2cccs2)o1)Nc1cc(Cl)cc(Cl)c1	/	/	/	i	/
CCCCc1c(C)c2cc(C)ccc2[nH]c1=O	10µM*	i	3%	i	15%
Cc1cccc(Nc2nc(-c3ccccc3)nc3ccccc23)c1	25µM*	i	/	i	/
O=C(COc1ccccc1)N(Cc1cccnc1)c1nc2c(F)cccc2s1	18µM*	i	/	i	/
COc1cccc(-c2nc(N3CC(C)CC(C)C3)c3ccccc3n2)c1O (stereo not drawn)	13µM*	i	7%	i	9%
O=S(=O)(c1ccccc1)N(CC(F)(F)F)c1ccc(C(O)(C(F)(F)F)C(F)(F)F)cc1	22µM*	?	-19%	i	/
O=CNc1cc(-c2cccc(F)c2)cn2c(-c3ccc(F)cc3)cnc12	18µM*	i	-7%	i	/
Fc1cccc(-c2oncc2-c2nnnn2-c2ccc(Cl)cc2)c1	11µM*	i	14%	i	1%
Cc1ccc(CSc2nc(=O)c3c(C)cc(C)nc3n2C2CC2)cc1	3.2µM*	i	/	?	/
CC(=O)c1ccc([N+](C)(C)C)cc1	/	/	-3%	/	/
CC[C@@H]1Cc2[nH][nH]c(=O)c2[C@@H](c2ccc(Cl)cc2)O1	16µM*	i	2%	i	/
Cc1cc(C(=O)CSc2ccc3c(c2)OCCO3)c(C)n1C1CC1	20µM*	i	16%	i	10%
Cc1nc(Cl)sc1C(=O)Nc1cccc(Cl)c1	14µM*	i	16%	i	9%
O=C1CSC(=S)N1c1ccccc1	14%	i	-6%	/	/
COc1ccc(N2CCN(C(=O)c3cc4ccc5cccnc5c4[nH]3)CC2)cc1	?	i	/	i	/
CC(C)(C)C(=O)Nc1ccc2c(c1)C(=O)C(=O)c1ccccc1-2	/	/	-7%	/	/
CC(=NO)c1ccc2c(c1)C(=NO)c1ccccc1-2	13µM*	i	9%	/	/
COc1ccc(NS(=O)(=O)c2ccc(-c3cnc(C4CC4)o3)cc2)cc1Cl	28%	i	/	?	/
CC(C)N(C(=O)[C@H]1CC(CC(=O)NCc2ccco2)C(=O)N2CCc3c([nH]c4ccccc34)[C@]12C)C(C)C (stereo partly drawn)	25%	i	8%	i	/
O=C(O)CN(c1cccc(C(F)(F)F)c1)S(=O)(=O)c1ccccc1	-10%	i	-4%	i	5%
SMILES	TDP43 rescue	Abeta rescue	aSyn yeast inh	FUS yeast rescue	Mito fusion yeast
COc1ccccc1NC(=O)CSc1nnc(NC(=O)NC2CCCCC2)s1	25%	i	/	i	/
Cn1nnc(NC(=S)NC(=O)c2cccc3ccccc23)n1	9%	11µM*	-9%	i	-9%
COc1ccc(/C=C/c2nc(N)nc(-c3ccccc3O)n2)cc1OC	16µM*	i	13%	/	-1%
COc1cc(CN(C)c2ncnc3sccc23)ccc1OC(F)F	18µM*	i	2%	i	1%
CCOC(=O)c1cccc(NC(=O)CC2C(=O)N(c3ccc(C)cc3)C(=O)N2Cc2cccc(OC)c2)c1 (stereo not drawn)	3%	i	/	i	/
CCc1ccccc1N(CC)C(=O)c1c(C)oc2ncn(C)c(=O)c12	19%	i	/	i	/
Cc1cc(Cl)cc(Cl)c1OCC(=O)NCc1ccco1	14µM*	i	5%	i	-6%
C(=N\Nc1nc(N2CCCCCC2)nc(N2CCCCCC2)n1)/c1ccccc1	22µM*	i	-14%	i	-4%
COc1ccc(N2CCN(CCCNC(=O)c3ccc4nc(CCc5ccccc5)oc4c3)CC2)cc1	-12%	i	/	i	/
COc1ccccc1N1CCN(CCN(C(=O)c2ccc(F)cc2)c2ccccn2)CC1	18%	i	14µM*!	i	1%
CCOc1ccc(C2CC(=O)c3c([nH]c(C(=O)OCC4CCCCC4)c3C)C2)cc1 (stereo not drawn)	8%	i	/	i	/
O=S(=O)(CCSc1nc2ccccc2o1)c1nc2ccccc2s1	11µM*	i	-18%	i	-2%
O=C(N/N=C/c1cccc(C(F)(F)F)c1)c1cc2c(s1)-c1ccccc1CC2	-4%	i	-2%	i	2%
Cn1nc(-c2cccnc2)nc2c(=O)n(C)c(=O)nc1-2	/	/	15%	/	/
CCOC(=O)c1cccc(NS(=O)(=O)c2ccc(-c3coc(C)n3)cc2)c1	35µM*	i	6%	i	/
CC(C)c1ccc(NC(=O)c2cc(S(=O)(=O)N3CCCCC3)cn2C)cc1	12%	i	/	i	/
O=C(CSc1nccn1-c1cccc(Cl)c1)Nc1ccc2c(c1)OCCO2	?	i	6%	i	3%
CC(C)(CC(=O)O)Cc1nc(-c2ccc(Cl)cc2)no1	32µM*	i	-3%	i	0%
COc1ccc(Cl)cc1NC(=O)CN(C)C(=O)CSc1ccc2c(c1)OCCO2	20µM*	i	23%	i	2%
CCCCc1nc2cc(C(=O)N3CCCC(OCCC)C3)ccc2o1 (stereo not drawn)	14µM*	i	9%	i	-7%
CCN(CC)CCCNc1oc(/C=C/c2ccc(OC)c(OC)c2)nc1C#N	3%	i	/	i	/
O=C(CBr)c1ccc(Oc2ccc(C(=O)C[n+]3ccccc3Cl)cc2)cc1	/	/	5%	/	/
CCOC(=O)C1CCN(C(c2cc3c(C)ccc(C)c3[nH]c2=O)c2nnnn2C2CCCCC2)CC1 (stereo not drawn)	-38%	i	10%	i	3%
Cc1noc(-c2ccccc2OCC(=O)Nc2ccccc2[N+](=O)[O-])n1	20µM*	i	/	i	/
Cc1cccc2c(/C=C/c3ccc(N(C)C)cc3)ccnc12	/	/	-3%	/	/
NC[C@@H]1O[C@H](C23CC4CC(CC(C4)C2)C3)Cc2c1ccc(O)c2O	-27%	i	0%	i	?
Cc1ccc2nc(N(Cc3cccnc3)C(=O)COc3ccccc3)sc2c1	0%	i	/	i	/
Cc1ccc(CNC(=O)O[C@H]2CC[C@@]34CCCN3C(=O)CCC[C@H]4[C@H]2C)o1	/	/	/	i	/
